MKP-1 inh = inhibitors of human MKP-1 phosphatase | recombinant MKP-1, OMFP hydrolysis fluorescence | inhibition, %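 (compounds tested at a single concentration somewhere between 10 and 100 µM)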 | 65,000 compounds, 0.15% hits;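 active = inhibition above about 50%, limit read from the data; inconclusive = inhibition over screen mean plus 3 SD, below that limit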;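 note: 0% = DMSO max control wells and 100% = wells with enzyme stopped by NaOH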
Abs 340nm = absorbance at 340 nm; compound absorbance at 340 nm, fold over control; fold change at 10 µM; 65,000 tested, under 10 active; AID 708;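 active = at 10 µM dose, initial 340 nm absorbance at least 2 fold that of control wells; inactive = change under 2 fold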;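 note: initial absorbance extrapolated from kinetic A340 decline of NADH oxidation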
Hsp90 inh = displaces geldanamycin probe from tumor Hsp90. inhibition, % at 30 µM. NCI-N417 lysate Hsp90, Cy3B-geldanamycin FP displacement. 64,000 compounds, 0.35% hits;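 active = inhibition above 50%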;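 note: 0% = tracer plus lysate wells and 100% = tracer alone without lysate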
Cdc25B block = inhibitors of human Cdc25B phosphatase. P30305. recombinant Cdc25B, OMFP fluorescence Ex485/Em525. inhibition, %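 (compounds tested at 10 µM final in the well)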. 65,000 compounds, 0.1% hits. AID 368; in the data active = inhibition above about 50%
Target sequence (P30305 whole entry, looked up): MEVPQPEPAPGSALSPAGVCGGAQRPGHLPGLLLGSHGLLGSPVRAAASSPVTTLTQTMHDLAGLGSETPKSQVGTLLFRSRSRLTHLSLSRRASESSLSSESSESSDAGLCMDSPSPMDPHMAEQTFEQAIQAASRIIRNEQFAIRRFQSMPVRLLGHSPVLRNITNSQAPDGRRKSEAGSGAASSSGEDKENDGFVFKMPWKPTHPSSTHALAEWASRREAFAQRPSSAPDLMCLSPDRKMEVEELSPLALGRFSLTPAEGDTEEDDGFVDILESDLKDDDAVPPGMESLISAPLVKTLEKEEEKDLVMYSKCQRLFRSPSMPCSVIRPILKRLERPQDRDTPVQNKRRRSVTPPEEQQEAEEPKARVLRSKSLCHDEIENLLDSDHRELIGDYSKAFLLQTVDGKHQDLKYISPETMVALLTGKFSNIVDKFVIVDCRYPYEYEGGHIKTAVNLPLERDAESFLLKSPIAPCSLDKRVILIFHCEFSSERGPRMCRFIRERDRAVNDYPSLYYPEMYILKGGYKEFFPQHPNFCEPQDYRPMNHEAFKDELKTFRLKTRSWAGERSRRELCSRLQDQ
NADH coupling = inhibitors of enzymes used to reach an NAD/NADH endpoint | IC50, µM (titrated, usually from 10 µM), without a hit: top-dose inhibition | 65,000 compounds, 0.02% hits | coupled PK/LDH NADH assays, four targets | AID 774;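 active = single-dose screening hits from any of four coupled enzyme assays that gave an IC50 when retested across doses; inconclusive = no clear call, values can overlap the other calls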;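 note: the DPM-DC format reads NADH fluorescence rather than 340 nm absorbance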
Fluor 339 460 = intrinsic fluorescence of library compounds, ex339/em460 – biochemical, MLSMR library, data from DPM-DC assay, artefact control, profiling panel; 65,000 compounds, 5.5% hits; AID 709; fluorescence fold increase at 10 µM; compound autofluorescence, ex339/em460 nm, NADH buffer; stronger effect = higher value; 1 = no-compound wells, NADH background;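 active = at 10 µM, mean starting fluorescence two-fold or more over control wells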;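 note: signal is the first read of a kinetic run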
* = called active by the depositor. Most compounds without a hit are left out; they make up all but 5.7% or so of the library.

How did Cc1ccc(-c2cc(C(F)F)n3ncc(C(=O)NCc4ccco4)c3n2)cc1 do in these assays?
MKP-1 inh: 16.5; Abs 340nm: 1.1; Hsp90 inh: -0.2; Cdc25B block: 10.1; NADH coupling: 4.0%; Fluor 339 460: 2.32*

What do the screens show for `OC(CN1CCN(c2cccc(C(F)(F)F)c2)CC1)c1c[nH]c2ccccc12` (configuration not stated)?
MKP-1 inh: 21.1; Abs 340nm: 1.02; Hsp90 inh: -6.5; Cdc25B block: 1.5; NADH coupling: 4.0%; Fluor 339 460: 1.16

Results for CC(C)(C)c1ccc(-c2nc(C#N)c(NCc3ccncc3)o2)cc1 ?
MKP-1 inh: -6.7; Abs 340nm: 1.02; Hsp90 inh: -2.5; Cdc25B block: 4.8; NADH coupling: 12.0%; Fluor 339 460: 1.83

What do the screens show for `COc1cc2c(cc1OC)-c1cc(OCCN3CCOCC3)nc(=O)n1CC2`?
MKP-1 inh: -14.7; Abs 340nm: 1.12; Hsp90 inh: -2.4; Cdc25B block: 5.7; NADH coupling: 7.0%; Fluor 339 460: 3.86*

What do the screens show for `CC1CCc2ccccc2N1C(=O)c1cccs1` (configuration not stated)?
MKP-1 inh: -3.0; Abs 340nm: 1.06; Hsp90 inh: 3.1; Cdc25B block: -4.3; NADH coupling: 3.0%; Fluor 339 460: 1.13

Results for CCOc1ccccc1-c1nc(C(N)=O)c2[nH]c(=O)n(-c3cccc(C)c3)c2n1 ?
MKP-1 inh: 25.6; Abs 340nm: 1.05; Hsp90 inh: -3.3; Cdc25B block: -4.9; NADH coupling: 10.0%; Fluor 339 460: 2.53*

What do the screens show for `CCn1cc(S(=O)(=O)CC(=O)N2CCc3ccccc32)c2ccccc21`?
MKP-1 inh: 18.5; Abs 340nm: 1.05; Hsp90 inh: -5.0; Cdc25B block: -12.6; NADH coupling: 2.0%; Fluor 339 460: 1.09

What do the screens show for `Cc1ccc(C)c(S(=O)(=O)NC(CC(C)C)C(=O)O)c1` (configuration not stated)?
MKP-1 inh: 4.5; Abs 340nm: 1.04; Cdc25B block: -8.3; NADH coupling: 13.0%; Fluor 339 460: 0.74

What do the screens show for `CN(C)CCCNc1oc(-c2cccc(Cl)c2)nc1C#N`?
MKP-1 inh: -15.9; Abs 340nm: 1.02; Hsp90 inh: -5.0; Cdc25B block: -7.6; NADH coupling: 12.0%; Fluor 339 460: 3.91*

How did CCc1ccc2oc(-c3cccc(NC(=O)c4cccnc4)c3)nc2c1 do in these assays?
MKP-1 inh: 12.4; Abs 340nm: 1.03; Cdc25B block: -19.0; NADH coupling: 5.0%; Fluor 339 460: 1.1

Results for CCOC(=O)c1cc2c(C(F)(F)F)cc(-c3cccnc3)nc2o1 ?
MKP-1 inh: 0.7; Abs 340nm: 1.05; Hsp90 inh: -2.5; Cdc25B block: -2.8; NADH coupling: 4.0%; Fluor 339 460: 1.51

What do the screens show for `CCCCC(C(=O)NCCC(C)C)N(CCCN1CCOCC1)C(=O)c1snc(C(N)=O)c1N` (configuration not stated)?
MKP-1 inh: 7.2; Abs 340nm: 1.05; Hsp90 inh: -5.6; Cdc25B block: -5.6; NADH coupling: 7.0%; Fluor 339 460: 2.08*

How did Cc1ccc(C)c2[nH]c(=O)c(CN(CCN3CCCC3)C(=O)Nc3cccc(Cl)c3)cc12 do in these assays?
MKP-1 inh: 5.6; Abs 340nm: 1.01; Hsp90 inh: 0.4; Cdc25B block: -16.5; NADH coupling: 3.0%; Fluor 339 460: 1.25

How did COc1ccc(C2C=C(c3ccccc3)Nc3nc(CCCO)nn32)cc1 (configuration not stated) do in these assays?
MKP-1 inh: 24.3; Abs 340nm: 1.1; Hsp90 inh: -1.9; Cdc25B block: 5.3; NADH coupling: 9.0%; Fluor 339 460: 4.87*

Results for COc1ccccc1-n1c(=O)[nH]c2c(C(N)=O)nc(-c3cccnc3)nc21 ?
MKP-1 inh: 9.5; Abs 340nm: 1.04; Hsp90 inh: 0.6; Cdc25B block: -6.5; NADH coupling: 3.0%; Fluor 339 460: 2.46*

What do the screens show for `COc1ccc2oc(-c3ccccc3)c(C(N)=O)c2c1`?
MKP-1 inh: 12.1; Abs 340nm: 1.07; Hsp90 inh: -4.6; Cdc25B block: -0.8; NADH coupling: 2.0%; Fluor 339 460: 2.08*

Results for CCOC(=O)Nc1c(C(=O)OC)[nH]c2cc(OC)ccc12 ?
MKP-1 inh: -3.3; Abs 340nm: 1.08; Hsp90 inh: -12.1; Cdc25B block: 13.3; NADH coupling: 9.0%; Fluor 339 460: 1.32

How did Nc1nc(SCC(=O)N2CCCc3ccccc32)n(-c2ccccc2)n1 do in these assays?
MKP-1 inh: -0.8; Abs 340nm: 1.06; Hsp90 inh: -2.3; Cdc25B block: -1.8; NADH coupling: 1.0%; Fluor 339 460: 1.13
